About 83,000 compounds went through this panel and 20% of them were active in at least one assay; those are over-represented in the sample as a whole.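 For each line, cells grew in 96-well plates with the test compound present at a single concentration for 48 hours.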 A number with no mark means an inactive call. The source made the active and inactive calls. How the source made its calls: active means growth percent below 10; inactive means the rest.
What was measured:
Assay in all cases: NCI-60 one-dose screen, 48 h (100 = growth as untreated, 0 = no growth, -100 = all killed)
Conditions in all cases: 10 µM unless noted
[1] = test system: DU-145 prostate
[2] = test system: K-562 leukemia
[3] = test system: MALME-3M melanoma
[4] = test system: MDA-MB-231 breast
[5] = test system: RXF 393 renal
[6] = test system: SF-268 CNS
[7] = test system: SF-295 CNS
[8] = test system: SF-539 CNS
[9] = test system: UACC-257 melanoma
[10] = test system: M14 melanoma
[11] = test system: HCT-15 colon
[12] = test system: HT29 colon
[13] = test system: SNB-75 CNS
[14] = test system: SNB-19 CNS
[15] = test system: PC-3 prostate
[16] = test system: SK-MEL-5 melanoma
[17] = test system: UACC-62 melanoma
[18] = test system: LOX IMVI melanoma
[19] = test system: SK-MEL-28 melanoma
[20] = test system: U251 CNS

Compound	growth [1]	growth [2]	growth [3]	growth [4]	growth [5]	growth [6]	growth [7]	growth [8]	growth [9]	growth [10]	growth [11]	growth [12]	growth [13]	growth [14]	growth [15]	growth [16]	growth [17]	growth [18]	growth [19]	growth [20] [%]
CCCCCCCCn1ccc2cc(NC(=O)Cn3cc(CN4CCOCC4)nn3)ccc21	106%	89.1%	100%	90.5%	91.9%	106%	90.1%	104%	104%	91%	92.4%	108%	100%	92.9%	75.2%	86.7%	86.8%	102%	99.8%	
O=C(Nc1ccccc1)c1sc(-c2ccccc2)cc1O	106%	82.6%	84.8%	105%	105%	98.1%	95.3%	90.8%	128%	96.2%	97.4%	107%	82.6%	101%	95.2%	83.7%	67%	109%	84.4%	
O=C1Nc2ccc(F)cc2/C1=N/c1nnc(Sc2ccccc2)s1	105%	79.7%	110%	87.1%	110%	94.2%	108%	88.5%	100%	99.2%	98.3%	105%	80.2%	105%	91.7%	86.7%	88.8%	90.9%	116%	
Clc1nn2c(Cn3cnc4c(NCc5ccccc5)ncnc43)nnc2c2ccccc12	36.7%	42.7%	27.8%	26.6%	39%	41.9%	63.2%	50.7%	39.1%	19.7%	25.8%	56.4%	37.1%	61.9%	42%	58.6%	22.4%	31.3%	46%	
CC12CCC(/C(=C/NNc3ccc([N+](=O)[O-])cc3[N+](=O)[O-])C1=O)C2(C)C (stereo not drawn)	4.67% (active)	77.9%	128%	66.1%	64.6%	77.8%	85.2%	102%	64.4%	65.5%	23%	52.6%	136%	94.1%		65.5%		56.5%	83.5%	58.4
Clc1ccc(-c2nc(-c3c[nH]c4ncccc34)cs2)cc1	79.6% [100 µM]	100% [100 µM]	73% [100 µM]	31.1% [100 µM]	18.5% [100 µM]	40.9% [100 µM]	18.6% [100 µM]	20.6% [100 µM]	105% [100 µM]	70.3% [100 µM]	98.7% [100 µM]	80.2% [100 µM]	-11.3% [100 µM] (active)	48.7% [100 µM]	43.9% [100 µM]	84.1% [100 µM]	71.2% [100 µM]	62.6% [100 µM]	94% [100 µM]	
O=C(CBr)CN1C(=O)c2ccccc2C1=O	104%	89.7%	100%	107%	120%	99.1%	101%	96.2%	101%	104%	110%	99.9%	93.5%	115%		111%	102%	94.7%	101%	
CCCC(O)Cn1ncc(C(=O)OCC)c1NC(=O)NCc1cccc(F)c1 (stereo not drawn)	99.4%	68.6%	97.6%	103%	120%	98.4%	93.3%	94.8%	85.2%	80.5%	99.7%	88.8%	93.6%	102%	83.6%	101%	97.1%	92.7%	97.8%	
O=P(O)(O)OCC1OC(n2cnc3c(NCc4ccccc4)ncnc32)C(O)C1O (stereo not drawn)	-50.3% (active)	60.8%	80.9%	10.6%	-0.932% (active)	36.3%	52.4%	6.39% (active)	115%	29.4%	9.47% (active)	23.3%	49.9%	40.8%	19.2%	84.1%	38.4%	-8.76% (active)	127%	
CN1C(=O)N(C)C2C1NC(=S)N2/N=C/C=C/c1ccccc1[N+](=O)[O-] (stereo not drawn)	18.7%	14.7%	54.4%	56.1%	13.1%	41.3%	9.8% (active)	2.83% (active)	44.1%	6.06% (active)	29%	2.85% (active)	-5.19% (active)	37%	17.3%	11.8%	26.4%		56.7%	
COC(=O)c1c2c(n3ccc(C)cc13)C(=O)c1ccccc1C2=O	75.2%	60.8%	62.2%	77.9%	75.9%	74.9%	67.6%	94.8%	72.4%	63.5%	53.6%	61.5%	109%		48.9%	28.5%	78.3%	58.3%	99.4%	77.3
CC(O)c1ncc(/C=C2\SC(=S)N(Cc3ccccc3)C2=O)s1 (stereo not drawn)	89.2%	87.9%	93.2%	94%	102%	89.8%	102%	85%	96.2%	93.8%	97.4%	59.4%	102%		97.3%	93.7%	99.4%	92.7%	92.2%	
Nc1ncnc2c1c(-c1ccc(Oc3ccccc3)cc1)nn2CC1SSCC1O (stereo not drawn)	49%	11.2%	-34.8% (active)	47%	17.7%	48.8%	73%	41.2%	46.6%	-73.5% (active)	65.3%	39.2%	43.5%		61.7%	-42.9% (active)	-76.1% (active)	19.2%	2.15% (active)	39.7
